The nature of experiment [1]: NCI Yeast Anticancer Drug Screen. Data for the rad50 strain (AID 155).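 Also: 0% = growth of vehicle-only cultures of the same strain.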 Particulars: S. cerevisiae rad50 strain growth inhibition; at 50.0 µM; active compounds read high. In a few lines: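 Genetically altered yeast (DNA repair pathway); compound treatment; growth inhibition vs vehicle ctrl.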
The nature of experiment [2]: NCI Yeast Anticancer Drug Screen. Data for the mec2-1 strain (AID 157). Particulars: S. cerevisiae mec2-1 strain, at 50.0 µM, active compounds read high. In a few lines: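 Cells of the genetically defined mec2-1 yeast strain are incubated with test compound. Inhibition of growth is calculated against vehicle-treated controls.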
Experiment [3] is described as follows: NCI Yeast Anticancer Drug Screen. Data for the sgs1 mgt1 strain (AID 161).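 Also: 0% = growth of cultures given vehicle only.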 To be noted: S. cerevisiae sgs1 mgt1 strain, at 50.0 µM, active compounds read high. In a few lines:
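Mutant yeast exposed to compound; growth scored against vehicle-only wells.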

Experiment [4] can be described thus: NCI Yeast Anticancer Drug Screen. Data for the cln2 rad14 strain (AID 165).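 Also: 0% = growth equal to vehicle treated cultures.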 To be noted: S. cerevisiae cln2 rad14 strain, at 50.0 µM, active compounds read high. In a few lines:
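The screen exposed genetically defined yeast (cln2 rad14) to test compounds and scored growth inhibition relative to vehicle-treated controls.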

Experiment [5] is described as follows: NCI Yeast Anticancer Drug Screen. Data for the bub3 strain (AID 167). To be noted: S. cerevisiae bub3 mutant strain, at 50.0 µM, active compounds read high. Put shortly: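 Yeast carrying a defined mutation is treated with each compound, and growth is compared with that of vehicle-exposed cells to give inhibition.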
Experiment [6] in a line: NCI Yeast Anticancer Drug Screen. Data for the mlh1 rad18 strain (AID 175). To be noted: S. cerevisiae mlh1 rad18 strain growth inhibition; at 50.0 µM; active compounds read high. Put shortly:
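Compound-treated yeast growth, normalised to vehicle controls. Strain bears defined DNA repair mutations.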

The text below walks through data of PubChem BioAssay (NCI).

This is part of a sample that, as a whole, favours compounds with a hit. Of some 79,000 tested, about 15% had one in any assay. Unmarked numbers belong to inactive results. Active and inactive are the calls of the source. Rule as the data show it: active = growth inhibition above about 70%; inactive = the rest.

As to `O=c1cnc2c(ccc3ccccc32)[nH]1`, the growth inhibition in experiment [1] is -2.7%; in experiment [2], -20.8%; in experiment [3], -16.1%; in experiment [4] it was 6.55%; in experiment [5] it was 8.4%; in experiment [6] it was -5.95%.
Consider `CC(C)(O)CCC(C)(C)O`, for which the growth inhibition in experiment [1] is 60.3%; in experiment [2], -19.1%; in experiment [3] it was 41.9%; in experiment [4], -25.9%; in experiment [5], 0.5%; in experiment [6], 45.2%.
Regarding `CC(=O)Nc1ccccc1C(C)=O`, the growth inhibition in experiment [1] is 5.45%; in experiment [2], -7.25%; in experiment [3] it was -10.2%; in experiment [4], 10%; in experiment [5] it was -8.05%; in experiment [6] it was 4.85%.
Turning to `CC(=O)Oc1c(C(=O)O)cccc1-c1ccccc1`, the growth inhibition in experiment [1] is -12.8%; in experiment [2], -7.1%; in experiment [3] it was 9.6%; in experiment [4], -15.8%; in experiment [5], 30%; in experiment [6], 4.95%.
`NC(=O)c1cn(C2OC(CO)C(O)C2O)c(=O)[nH]c1=O` (stereo unspecified): the growth inhibition was 14.2% in experiment [1]; -8.8% in experiment [2]; -0.1% in experiment [3]; 18.8% in experiment [4]; -12.7% in experiment [5]; -5.25% in experiment [6].
Turning to `Cc1ccc(OC(=O)c2ccccc2)cc1CC(Cl)(Cl)Cl`, the growth inhibition in experiment [1] is -0.75%; in experiment [2], -6%; in experiment [3], -9.3%; in experiment [4] it was -19.3%; in experiment [5], 2.8%; in experiment [6] it was -14.3%.
Regarding `CCOC(=O)c1c[nH]c2ccc(-c3ccccc3)cc2c1=O`, the growth inhibition in experiment [1] is 4.65%; in experiment [2] it was 39.8%; in experiment [3] it was 4.6%; in experiment [4], 20.4%; in experiment [5], 40.7%; in experiment [6] it was 24.9%.
For `COC(=O)C[C@H](C)[C@H](C)CC(=O)O`, the growth inhibition was -17.6% in experiment [1]; -19.9% in experiment [2]; -1.6% in experiment [3]; -7.3% in experiment [4]; -0.45% in experiment [5]; -12.9% in experiment [6].
Take `CC(Cc1ccco1)(C(=O)O)C(=O)O`: the growth inhibition is 11.8% in experiment [1]; 16.3% in experiment [2]; -14.8% in experiment [3]; -1.3% in experiment [4]; -11.8% in experiment [5]; -11.6% in experiment [6].
In the case of `O=Nc1ccc(O)c2ncccc12`, the growth inhibition is 7.15% in experiment [1]; -9.45% in experiment [2]; 15.7% in experiment [3]; -26.6% in experiment [4]; 1.5% in experiment [5]; 31% in experiment [6].
Consider `CCN(CCO)CC(O)Cn1cnc2c(N)ncnc21` (stereo unspecified), for which the growth inhibition in experiment [1] was 2.35%; in experiment [2], -13.6%; in experiment [3], -18.1%; in experiment [4] it was 26.6%; in experiment [5] it was -17.3%; in experiment [6], 23.4%.
With `COc1c(Cl)c(Cl)c2ncc(Cl)cc2c1Cl`, the growth inhibition in experiment [1] is -3.7%; in experiment [2], -3.3%; in experiment [3], -3.5%; in experiment [4], -29.1%; in experiment [5], 14.8%; in experiment [6], -14.9%.
For the molecule `COc1ccc(/C=N/NC(=O)c2cnc3[nH]c(=O)n(C)c(=O)c3c2)cc1`, the growth inhibition in experiment [1] was 10.7%; in experiment [2], 10.3%; in experiment [3], 30.6%; in experiment [4], 5.45%; in experiment [5], 11.2%; in experiment [6] it was 22.4%.
Turning to `CCCC1OCC(O)C(C(O)C(=O)CN(Cc2ccccc2)Cc2ccccc2)O1` (stereo unspecified), the growth inhibition in experiment [1] is 0.1%; in experiment [2], 1.35%; in experiment [3] it was 1.55%; in experiment [4] it was -9.5%; in experiment [5], -3.8%; in experiment [6], 3.75%.
On to `O=[N+]([O-])c1ccccc1S(=O)(=O)N(CCCCCN(S(=O)(=O)c1ccccc1[N+](=O)[O-])S(=O)(=O)c1ccccc1[N+](=O)[O-])S(=O)(=O)c1ccccc1[N+](=O)[O-]`, for which the growth inhibition is -5.75% in experiment [1]; -5.95% in experiment [2]; 10.8% in experiment [3]; 20.6% in experiment [4]; -27.9% in experiment [5]; -11.4% in experiment [6].
Regarding `COc1ccccc1NC(=O)/C(=C/C1CC(=O)NC1=S)C(C)=O` (stereo unspecified), the growth inhibition in experiment [1] was -18.6%; in experiment [2], -9.4%; in experiment [3], -18.6%; in experiment [4], 15.5%; in experiment [5], 12%; in experiment [6], -7.4%.
With `CC1Cc2cc(O)ccc2C2[C@@H]1C1CC[C@H](O)[C@@]1(C)C[C@@H]2O[N+](=O)[O-]` (stereo partly specified), the growth inhibition in experiment [1] is 18.5%; in experiment [2], 19.7%; in experiment [3], 55.8%; in experiment [4], 47.3%; in experiment [5], 60.9%; in experiment [6] it was 83% (active).
As to `OC/C(Cc1cccc(O)c1)=C(/CO)Cc1cccc(O)c1`, the growth inhibition in experiment [1] was 5.5%; in experiment [2] it was 7.3%; in experiment [3], 6.7%; in experiment [4], 3.45%; in experiment [5] it was 10.4%; in experiment [6] it was 8.8%.
For `Fc1cccc(Cl)c1/C=N\N=C1c2ccccc2-c2ccccc21`, the growth inhibition was -8.1% in experiment [1]; 21.9% in experiment [2]; -22.4% in experiment [3]; -20.1% in experiment [4]; -57.8% in experiment [5]; -15.8% in experiment [6].
Regarding `N#CC(c1ccccc1)C1CCN(Cc2ccccc2)CC1` (stereo unspecified), the growth inhibition is 45.8% in experiment [1]; 20.8% in experiment [2]; 48.1% in experiment [3]; 47.8% in experiment [4]; 45.8% in experiment [5]; 33.1% in experiment [6].
Consider `O=C1C=CC(=Nc2ccc3c(c2)C(=O)c2cc(F)ccc2-3)O1`, for which the growth inhibition was -0.35% in experiment [1]; -6.7% in experiment [2]; 9.2% in experiment [3]; -2.15% in experiment [4]; 1.35% in experiment [5]; 5.3% in experiment [6].
